We go through 154 variants from a collection of fitness landscapes (doi:10.1016/j.celrep.2020.107928).

The chains are these.
B1: Caulobacter ParB omega fusion; a variant is named by its letters at X, in order, B8GW30 (parent)
chain: MESVVVGEPGMSEGRRGLGRGLSALLGEVDAAPAQAPGEQLGGSREAPIEILQRNPDQPRRTFREEDLEDLSNSIREKGVLQPILVRPSPDTAGEYQIVAGERAWRAAQRAGLKTVPIMVRELDDLAVLEIGIIENVQRADLNVLEEALSYKVLMEKFERTQENIAQTIGKSXSHVANXMRLLXLPDEVQSYLVSGELTAXHARAIAAAADPVALAKQIIEGGLSVRETEALARKAPNLSAGKSKGGRPPRVKDTDTQALESDLSSVLGLDVSIDHRGSTGTLTITYATLEQLDDLCNRLTRGI

Whole data set: some 81,000 sequences, median “one-hybrid fitness for binding parS DNA” near -0.17, cut for the highest 2% near 0.51. The list comes from a sample in which the highest values are over-represented; it also holds similar and randomly drawn sequences.

This experiment covers variants of B1. The experiment is described as follows: one-hybrid fitness for binding parS DNA (scaled: cognate 1, non-cognate 0); higher = stronger binding. As to conditions: with parS DNA site. A digest of the protocol:
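The reporter was HIS3, with the binding site 19 bp from the promoter, in E. coli USO used for bacterial one-hybrid selection of Caulobacter ParB libraries with four specificity codons randomised. Growth was on M9 lacking histidine, with 0.1 mM IPTG and 5 mM 3-AT, for 48 hours at 37°C. Illumina sequencing covered plasmids before and after selection; three replicate libraries were pooled and variants with under 10 reads dropped. A fitness score is the log change in variant-to-wild-type read ratio, rescaled to the cognate and non-cognate references.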
On to PFSC, for which the “one-hybrid fitness for binding parS DNA” value was at most 0.2. For GKMI the value was at most 0.2.

For LFDL, the “one-hybrid fitness for binding parS DNA” value is at most 0.2. For TQEV the value was at most 0.2. For RKRY the value was 0.422; for FSIS, at most 0.2. On to RVCY, for which the “one-hybrid fitness for binding parS DNA” value was 0.462. With RVNT the figure was 0.899; with RVCT, 0.926; with RVGD, at most 0.2. With RVNP the figure was at most 0.2. Regarding RVNH, the “one-hybrid fitness for binding parS DNA” value is at most 0.2. With RVCM the figure was 0.382; with RVGN, 0.451.

As to RVGT, the “one-hybrid fitness for binding parS DNA” value stood at 0.924. With PRGK the figure was at most 0.2.

As to VWDG, the “one-hybrid fitness for binding parS DNA” value is at most 0.2.

As for IEKT, the “one-hybrid fitness for binding parS DNA” value was at most 0.2. With VALY the figure was at most 0.2. For GQET the value was at most 0.2; for SLYK, at most 0.2. With GKPL the figure was at most 0.2.

As to RHEK, the “one-hybrid fitness for binding parS DNA” value was at most 0.2. As to RAEK, the “one-hybrid fitness for binding parS DNA” value was at most 0.2. Regarding RPET, the “one-hybrid fitness for binding parS DNA” value is at most 0.2. With RAET the figure was 0.68; with RAEI, at most 0.2.

Turning to RDET, the “one-hybrid fitness for binding parS DNA” value is at most 0.2.

As for RCET, the “one-hybrid fitness for binding parS DNA” value was 0.758. For RRET the value was 0.674. For RHEM the value was 0.214.

With RHET, the “one-hybrid fitness for binding parS DNA” value amounted to 0.734. With EKRG the figure was at most 0.2. For SQQG the value was at most 0.2; for TPYC, at most 0.2; for VTLR, at most 0.2. With QKRV the figure was at most 0.2; with QSKN, at most 0.2.

For the variant QNAM, the “one-hybrid fitness for binding parS DNA” value was at most 0.2. With EGGH the figure was at most 0.2; with VPIN, at most 0.2. With DWQR the figure was at most 0.2; with RGET, 0.308. With EFET the figure was at most 0.2; with RIEF, at most 0.2; with RFET, 0.655. As to REET, the “one-hybrid fitness for binding parS DNA” value is at most 0.2. For RMEF the value was at most 0.2. For PFET the value was at most 0.2; for RIET, 0.709. As for RMEM, the “one-hybrid fitness for binding parS DNA” value is 0.309. On to RMET, for which the “one-hybrid fitness for binding parS DNA” value is 0.731. For RIEK the value was at most 0.2; for RSET, 0.653; for PTPR, at most 0.2. With QSVP the figure was at most 0.2; with AQRA, at most 0.2. With WPTL the figure was at most 0.2. In the case of GPKW, the “one-hybrid fitness for binding parS DNA” value was at most 0.2. For RLET the value was 0.783. As for RLEK, the “one-hybrid fitness for binding parS DNA” value was at most 0.2. For RTEP the value was at most 0.2. With RLEY the figure was 0.458; with RTEN, 0.349. With RKER the figure was at most 0.2. Regarding RKET, the “one-hybrid fitness for binding parS DNA” value worked out at 0.799.

In the case of RKEY, the “one-hybrid fitness for binding parS DNA” value was determined as 0.401. Consider RTET, for which the “one-hybrid fitness for binding parS DNA” value came out at 0.75.

On to AEWH, for which the “one-hybrid fitness for binding parS DNA” value was at most 0.2. For ISIL the value was at most 0.2; for LPPC, at most 0.2; for TELP, at most 0.2. For PLFM the value was at most 0.2. With HICT the figure was at most 0.2; with SMNV, at most 0.2. As for SGQL, the “one-hybrid fitness for binding parS DNA” value was at most 0.2.

In the case of LYHP, the “one-hybrid fitness for binding parS DNA” value is at most 0.2.

As to RHQA, the “one-hybrid fitness for binding parS DNA” value came out at 0.5.

For the variant RGQA, the “one-hybrid fitness for binding parS DNA” value was found to be 0.364. With NTQA the figure was at most 0.2; with DTQA, at most 0.2; with RTQA, 0.627. With RCQA the figure was 0.593; with RWQA, 0.404; with RSQA, 0.555. With RDQA the figure was at most 0.2; with RMQA, 0.574.

Turning to VRKH, the “one-hybrid fitness for binding parS DNA” value is at most 0.2.

With GAVT, the “one-hybrid fitness for binding parS DNA” value is at most 0.2.

For the variant RVVL, the “one-hybrid fitness for binding parS DNA” value is at most 0.2.

For the variant YEHG, the “one-hybrid fitness for binding parS DNA” value was at most 0.2.

For GAFN, the “one-hybrid fitness for binding parS DNA” value is at most 0.2. CTDH: the “one-hybrid fitness for binding parS DNA” value is at most 0.2. For PIDR the value was at most 0.2; for SPPW, at most 0.2. For IYKI the value was at most 0.2. As to NLQA, the “one-hybrid fitness for binding parS DNA” value is at most 0.2. With CLQA the figure was at most 0.2; with RLQA, 0.616; with KMPV, at most 0.2. For KSYG the value was at most 0.2. For MYPR the value was at most 0.2.

In the case of AHSN, the “one-hybrid fitness for binding parS DNA” value was at most 0.2. For MNDG the value was at most 0.2; for QPYH, at most 0.2; for TMHS, at most 0.2.

In the case of PTQT, the “one-hybrid fitness for binding parS DNA” value was at most 0.2. For RAVS the value was 0.986. On to RAVH, for which the “one-hybrid fitness for binding parS DNA” value amounted to 0.202. RAVD: the “one-hybrid fitness for binding parS DNA” value was at most 0.2.

Turning to RAKS, the “one-hybrid fitness for binding parS DNA” value was determined as 0.874. As to RAKH, the “one-hybrid fitness for binding parS DNA” value amounted to 0.239. With RAKP the figure was at most 0.2; with TSEV, at most 0.2. With RRHL the figure was at most 0.2.

In the case of PNHC, the “one-hybrid fitness for binding parS DNA” value was at most 0.2. For NLGV the value was at most 0.2; for RAVG, 0.923.

Turning to RAKG, the “one-hybrid fitness for binding parS DNA” value came out at 0.937. With RAVR the figure was at most 0.2; with RAKK, at most 0.2. With RAKQ, the “one-hybrid fitness for binding parS DNA” value was at most 0.2. For the variant RAVF, the “one-hybrid fitness for binding parS DNA” value was at most 0.2. With QLEL the figure was at most 0.2; with FTDC, at most 0.2; with NTWT, at most 0.2. Take RQDN: the “one-hybrid fitness for binding parS DNA” value came to 0.431. For RQNP the value was at most 0.2; for RQDS, 0.977; for RQNH, 0.329. With RQDP the figure was at most 0.2; with RQNS, 0.921.

As for PMTF, the “one-hybrid fitness for binding parS DNA” value was at most 0.2. With IRPV the figure was at most 0.2; with RSLM, 0.32; with WKDS, at most 0.2.

As to RCKC, the “one-hybrid fitness for binding parS DNA” value worked out at 0.816. For RPKC the value was at most 0.2.

Consider RSKN, for which the “one-hybrid fitness for binding parS DNA” value turned out to be 0.443. With RSKC the figure was 0.943; with RDKC, 0.282; with RSKP, at most 0.2. With IDNS, the “one-hybrid fitness for binding parS DNA” value was at most 0.2.

In the case of QCDG, the “one-hybrid fitness for binding parS DNA” value is at most 0.2.

For PPSE, the “one-hybrid fitness for binding parS DNA” value was at most 0.2. Turning to KIGR, the “one-hybrid fitness for binding parS DNA” value is at most 0.2. With ANCC the figure was at most 0.2; with HRKN, at most 0.2; with RNKS, 0.936. For RNVS the value was 0.674; for RNYY, 0.297. With RNVD the figure was at most 0.2; with RNKN, 0.354.

Take RNVY: the “one-hybrid fitness for binding parS DNA” value is at most 0.2.
